Source: PubChem (The Scripps Research Institute Molecular Screening Center)
Compounds with a hit are over-represented: about 3.5% of the library has one in this group of screens.
TEAD-YAP inh: TEAD-YAP interaction inhibition | HEK-TIYL cells, TEAD-Gal4/YAP UAS-luciferase luminescence | inhibition, % at 9.12 µM | 640,000 tested, 1.4% active; in the data active = inhibition above about 32%;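 also: 0% = median of test compound wells and 100% = reference inhibitor wells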
GPR151 ag: human GPR151 activation. AID 1508602. 650,000 tested, 1% active. Q8TDV0. activation, % at 11.2 µM. PathHunter beta-arrestin GPR151 cells, luminescence; in the data active = activation above about 4.9%;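 also: 0% = median of compound wells and 100% = cells with positive control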
FBW7 activator: activators of human E3 ligase FBW7; AlphaScreen FBW7–phospho-cyclin E peptide binding, activator screen; Q969H0; normalized activity (activation), % at 26.1 µM; 650,000 tested, 0.13% active; in the data active = normalized activity above about 1.9%;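 also: purified mutant Fbw7 with reduced substrate affinity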
MITF primary: inhibitors of human MITF; O75030; AlphaScreen MITF homodimerization, bead proximity signal; inhibition, % at 2.6 µM; 650,000 tested, 0.91% active; in the data active = inhibition above about 50%;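 also: 0% = vehicle wells with protein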
Target sequence (O75030 whole entry, looked up): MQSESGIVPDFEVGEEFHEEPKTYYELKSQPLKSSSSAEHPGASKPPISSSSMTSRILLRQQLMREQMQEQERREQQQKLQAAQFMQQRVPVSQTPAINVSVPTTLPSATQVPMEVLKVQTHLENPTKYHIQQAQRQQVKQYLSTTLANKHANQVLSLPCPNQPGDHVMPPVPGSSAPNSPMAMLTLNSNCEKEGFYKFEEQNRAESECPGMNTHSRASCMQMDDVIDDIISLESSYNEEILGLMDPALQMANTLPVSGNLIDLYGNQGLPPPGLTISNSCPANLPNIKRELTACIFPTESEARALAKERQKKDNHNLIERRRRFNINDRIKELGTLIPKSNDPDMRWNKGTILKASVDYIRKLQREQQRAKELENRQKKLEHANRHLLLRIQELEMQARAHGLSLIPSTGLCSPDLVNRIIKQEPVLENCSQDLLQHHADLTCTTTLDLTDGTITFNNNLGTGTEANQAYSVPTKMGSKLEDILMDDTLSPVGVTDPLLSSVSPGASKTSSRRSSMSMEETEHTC
* = called active by the depositor.

SMILES	TEAD-YAP inh	GPR151 ag	FBW7 activator	MITF primary
CC1=NN(C(=O)c2ccc(N/C(C)=C/C(=O)C(F)(F)F)cc2)C(O)(C(F)(F)F)C1 (stereo not given)	-19.3	0.0	0.0	13.7
Cc1ccc(C(=O)O)cc1NC1CC(=O)N(c2c(C)cccc2C)C1=O (stereo not given)	0.8	0.6	-0.1	-2.2
COc1cc(/C=C2/SC(=Nc3ccccc3)NC2=O)ccc1O	0.1	-0.4	0.1	0.8
O[C@@H]1[C@@H](O)C=C2CCN3Cc4cc5c(cc4[C@H]1C23)OCO5 (stereo not given in full)	82.2*	0.6	0.5	23.0
O=C1C(C=Nc2cccc(C(F)(F)F)c2)=C(O)c2ccccc21	70.1*	0.1	-0.1	-10.2
CCN(c1cccc(C)c1)S(=O)(=O)c1c[nH]c(C(=O)OC)c1	-2.9	0.2	-0.1	14.6
Cc1ccc(C)c(NC(=O)CN2C(=O)NC3(CCCc4sccc43)C2=O)c1 (stereo not given)	-1.0	1.2	0.0	-9.0
CCc1c(C)sc(NC(=O)C2C3C=CC(C3)C2C(=O)O)c1C(=O)OC(C)C (stereo not given)	63.7*	1.4	-0.1	-4.0
CC(C)n1c(NCCCN2CCCC2=O)nc2c(Nc3ccccc3)ncnc21	35.4*	-7.6	-0.1	-6.1
O=C(CCC1(Cc2ccco2)CCC(=O)N1)NCc1cnn(-c2ccccc2)n1 (stereo not given)	0.5	0.3	-0.1	-2.0
Cc1ccc(S(=O)(=O)/N=C2/C=C(ON=C3C=CC(=O)C=C3)C(=O)c3ccccc32)cc1	45.4*	-2.5	-0.5	7.5
COc1ccc(C(=O)Nc2cc(Cl)ccc2C(=O)O)cc1	5.9	-1.4	0.1	15.5
CC(NS(=O)(=O)c1ccc(Cl)cc1)C(N)=O (stereo not given)	2.7	-1.6	0.1	4.6
O=C(COc1ccc(F)cc1)Nc1ccc(S(=O)(=O)Nc2nccs2)cc1	-5.3	1.9	0.0	9.0
Cc1cccc(N2CCN(C(=O)c3cc(S(=O)(=O)N4CCOCC4)cn3C)CC2)c1C	4.6	1.1	0.1	-5.9
O=C(Cc1ccc2c(c1)OCO2)Nc1cc(Nc2ccccc2-c2ncn[nH]2)c(F)cn1	54.0*	-0.9	1.1	19.5
CC(COc1ccccc1)N1CCOc2ccc(CN3CCC(O)CC3)cc2C1 (stereo not given)	-10.5	3.1	-0.1	-11.4
COc1ccc(C(=O)c2cc([N+](=O)[O-])ccc2N2CCOCC2)cc1	60.2*	1.2	-0.1	-6.4
CCOc1ccc(NC(=O)C2C3C=CC4(O3)C2C(=O)N(C2CC2)C4C(=O)NC2CCCCC2C)cc1 (stereo not given)	4.8	1.6	0.0	-5.1
Cc1ccnc(NC(=O)COC(=O)c2nn(C)c(=O)c3ccccc23)n1	2.4	-0.1	0.0	5.4
CC(=O)Nc1ccc2oc(-c3cccc(C)c3)nc2c1	62.4*	-8.1	-0.1	-11.5
Fc1ccccc1-c1cnn2c(NCCc3cccnc3)ccnc12	91.0*	-1.7	-0.3	-5.3
N#Cc1c(-c2ccc(Cl)cc2)cc(C2CC2)c(C#N)c1N	2.0	-1.6	0.1	14.0
CCN1C(=O)CC(C(=O)Nc2ccc(Cl)cc2)SC1=Nc1ccc(OC)cc1 (stereo not given)	37.7*	1.7	0.2	0.5
Cc1n[nH]c(=O)nc1N/N=C/c1ccc(N(C)C)cc1	55.2*	-6.9	-0.2	10.1
SMILES	TEAD-YAP inh	GPR151 ag	FBW7 activator	MITF primary
COc1ccc(NC(=O)c2ccc3c(=O)n(-c4ccccc4)c(=S)[nH]c3c2)cc1Cl	3.3	1.2	-0.1	-2.4
COc1ccc(-c2noc(N3CCCC(C(=O)NCCC(C)C)C3)n2)cc1 (stereo not given)	-14.1	-1.5	0.0	-3.9
Cc1cccc(Oc2nc3ccccn3c(=O)c2/C=C(\C#N)C(=O)NCCCOC(C)C)c1	4.1	-8.2	0.4	-5.3
CC(=O)Nc1ccc(Nc2nc(Nc3ccccc3)nc3c2ncn3-c2ccccc2)cc1	45.8*	3.1	0.1	1.6
C/C(=N\Nc1cc(C(F)(F)F)nc(-c2ccccc2)n1)c1cccc(N)c1	14.1	-0.5	0.0	-3.0
OCCNCc1ccc(OCc2ccccc2)cc1	-9.9	-3.8	0.0	12.2
CCC(=O)Nc1ccc(S(=O)(=O)N2CCN(c3cc(N4CCCC4)ncn3)CC2)cc1	-6.4	0.8	-0.2	-6.0
Cc1ccc(-c2nc(-c3ccccn3)no2)cc1[N+](=O)[O-]	54.7*	-6.9	-0.1	-2.2
CS(=O)(=O)N(CC(=O)NCC1CCCO1)c1ccc(I)cc1 (stereo not given)	-7.4	0.1	-0.1	-1.4
Cc1ccc(C(=O)Nc2ccc(O)cc2C(=O)O)cc1[N+](=O)[O-]	12.6	-5.8	-1.3	79.9*
CC(=O)c1cccc(NC(=O)CCl)c1	98.7*	1.1	-0.1	-4.4
COc1cccc2sc(=NC(=O)c3ccc(C)c(C)c3)n(C)c12	-8.2	1.3	0.1	-15.6
Nc1ccc2oc(-c3ccc(O)cc3)nc2c1	88.8*	-6.1	0.3	6.0
Cc1c(C(=O)N(Cc2ccc(N(C)C)cc2)Cc2ccco2)sc2ncn(Cc3cccc(F)c3)c(=O)c12	1.0	-0.8	0.1	15.6
O=C(O)CCCCCN1C(=O)/C(=C/c2cccc(O)c2)SC1=S	44.5*	3.6	-0.6	10.9
CCc1ccccc1NC(=O)CN(Cc1ccc(Br)cc1)S(=O)(=O)c1ccccc1	2.7	-1.5	0.0	-0.3
O=C1C(Nc2ccc(O)cc2)=C/C(=N/S(=O)(=O)c2cccc([N+](=O)[O-])c2)c2ccccc21	92.2*	-1.7	-0.6	28.5
COCCNC(=S)N/N=C/c1ccc(N2CCOCC2)cc1	63.8*	-1.3	-0.1	-1.4
CC1CCC(C(C)C)C(OC(=O)Cn2c(-c3ccccc3)[n+](C)c3ccccc32)C1 (stereo not given)	83.3*	1.2	0.1	4.5
O=C(Nc1cc(C(F)(F)F)cc(Cl)n1)C1COc2ccccc2O1 (stereo not given)	9.0	-0.9	1.9*	12.5
COc1cccc(C(=O)N2CCN(c3cccc(C)c3C)CC2)c1	32.8*	0.0	-0.1	8.1
COc1ccc(C)cc1S(=O)(=O)Nc1cccc(-n2c(C)nc3ccccc3c2=O)c1	-1.5	-1.2	0.0	-0.2
Cc1ccc(C(=O)OCC(=O)NC2CCCCC2C)cc1 (stereo not given)	2.0	-2.2	0.0	1.5
C=CCNC(=S)N/N=C/c1ccc(C(F)(F)F)cc1	43.5*	0.9	-0.1	-4.3
CNc1nc(-c2ccc3c(c2)CC(C)N3S(C)(=O)=O)cs1 (stereo not given)	44.3*	-0.6	-0.2	-1.7
SMILES	TEAD-YAP inh	GPR151 ag	FBW7 activator	MITF primary
O=C(Nn1c(=S)[nH]c2ccccc2c1=O)c1ccc(Br)cc1	-4.2	-0.6	0.0	8.2
COCCCNc1c(-c2ccc(Cl)cc2)c(=O)c1=O	48.4*	-1.2	0.0	-4.9
CC(=O)NC(c1ccc(N(C)C)cc1)c1cc(Cl)c2cccnc2c1O (stereo not given)	29.7	-0.1	-0.5	31.7
CC(C)(C)OC(=O)N1CCC(Nc2ccnc(Cl)n2)CC1	35.3*	0.8	-0.1	5.0
Cc1ccc(/C=C2/SC(=O)NC2=S)o1	-4.9	0.6	0.0	75.9*
COc1ccc(NC(=O)c2cc(S(=O)(=O)N3CCN(c4ccccn4)CC3)ccc2F)cc1	6.7	3.5	1.9*	6.5
O=[N+]([O-])c1ccc(O)c(/C=N/Nc2ccc(Cl)nn2)c1	46.4*	0.5	-0.1	-11.1
CCOC(=O)C1CCN(c2c(NCc3ccc(OC)cc3)c(=O)c2=O)CC1	57.8*	-0.1	0.1	-9.9
O=C(O)CCCCCN1C(=O)/C(=C\c2ccccn2)SC1=S	30.1	0.3	1.9*	5.3
O=C(NC1CCN(Cc2ccccc2)CC1)c1cccc(N2CCOCC2)n1	-0.6	-1.7	0.4	6.7
CN(C1CCCCC1)S(=O)(=O)c1ccc(NC(=O)c2ccc(F)cc2)cc1	3.8	4.8	0.0	8.3
